Source: PubChem BioAssay (EPA / NIEHS)
Where “and” joins values, the source holds several entries; their conditions need not be identical. Equal values may be shown once. Calls of active or inactive are those of the source. The calls were made as follows: active = hit-call score of the fitted dose curve at least 0.9, where 1 is the maximum; inactive = score below 0.9.

Assay: IUF_NPC2a_radial_glia_migration_120hr: Leibniz Research Institute for Environmental Medicine (IUF) 120-hour Neural Progenitor Cell Migration Assay for Radial Glia Migration (NPC2a) (AID 2284298)
Protocol: IUF_NPC2-5 is a cell-based, multiplexed assay that uses hNPC, a human primary neural progenitor cells, with measurements taken at 72 or 120 hours after chemical dosing in a 96-well plate. Human neural progenitor cells (hNPC) are generated from human fetal brain cortex at gestational week (GW) 16-19. In the neural progenitor cell migration and differentiation assay (NPC2-5), hNPCs grown as spheres are plated on an extracellular matrix and migrate and differentiate out of the sphere core. The processes radial glia migration, neuronal and oligodendrocyte migration as well as neuronal differentiation, neuronal morphology and oligodendrocyte differentiation are studied using automated phase contrast imaging and automated fluorescence imaging in combination with high content image analysis. In parallel, the cell viability is assessed using an alamar blue viability assay and the cytotoxicity using a lactate dehydrogenase dependent membrane integrity assay.IUF_NPC2a_radial_glia_migration_120hr is one of 12 assay components measured from the IUF_NPC2-5 assay. The migration distance of radial glia at 120 hr is assessed in um from the edge of the sphere core to the edge of the migration area based on fluorescent images of Hoechst-positive nuclei. With the identification of each nucleus position around the sphere core, migration-related parameters can be calculated. First, a nuclei density distribution is calculated for which an algorithm determines relatively more and less dense nuclei areas. This calculation identifies the sphere core by the densest nuclei area in the image. The algorithm further assumes that nuclei density decreases from the sphere core to the periphery. When the nuclei density hits a pre-defined threshold, the outer boundaries of the migration area are determined and the sphere itself is mapped out in a polynomial bounding box. Derived from this box, the size of the migration area and the migration distance are calculated for each well.Data from the IUF_NPC2a_radial_glia_migration_120hr component was analyzed at the endpoint IUF_NPC2a_ radial_glia_migration_120hr in the positive analysis fitting direction relative to DMSO as the negative control and baseline of activity. Using a type of migration reporter, gain or loss-of-signal activity can be used to understand developmental effects.
Culture protocol: After the cell expansion period the cells are cultured for up to four weeks in which they are passaged every week as described in 3.6. Between one to three days after passaging spheres at a size of 0.3 mm are picked for the test method. For the assessment of neural progenitor cell migration and differentiation, the spheres are plated on poly-D-lysine/laminin coated 96-well flat bottom plates in differentiation medium (N2) to initiate migration and differentiation. Thereby one 0.3 mm big sphere is plated in the middle of a well. The differentiation medium consists of DMEM and Ham's F12 at a ratio of 3 to 1 supplemented with 1% N2 and 1% penicillin and streptomycin. Within 5 days NPCs radially migrate out of the sphere core and differentiate into radial glia cells (nestin positive), neurons (TUBB3 positive), oligodendrocytes (O4 positive) and astrocytes (GFAP positive). Cultivation during the test method is performed at 37C and 5% CO2 at a ph of 7.2-7.6.Exposure: 0.3 mm big hNPC are plated in the already prepared test conditions. Exposure starts at day 0 of differentiation and is continued over five days of differentiation until the experiment is terminated. Cells are fed with fresh medium at day 3 of differentiation. Therefore, half of the test condition solution (e.g. solvent control or compound dilution) is replaced by freshly prepared test condition solution.Test Method: Migration distance and cytotoxicity is determined after 72 hours based on brightfield images of each well. The assay is terminated by the assessment of cell viability and cytotoxicity as well as cell fixation after 120 h. […]

Row | Structure (SMILES) | outcome | AC50
1 | C[N+]1(C)CCCCC1 | inactive | 
2 | COP(=O)(OC)C(O)C(Cl)(Cl)Cl (centres undefined) | inactive | 
3 | CCOP(=S)(OCC)Oc1cc(C)nc(C(C)C)n1 | inactive | 
4 | CON=C(C(=O)OC)c1ccccc1CON=C(C)c1cccc(C(F)(F)F)c1 |  | 11.8 µM (active)
5 | S=C1NCCN1 | inactive | 
6 | CCCSP(=O)(OCC)SCCC | inactive | 
7 | CC[C@H](C)[C@H]1O[C@]2(C=C[C@@H]1C)C[C@@H]1C[C@@H](C/C=C(\C)[C@@H](O[C@H]3C[C@H](OC)[C@@H](O[C@H]4C[C@H](OC)[C@@H](NC)[C@H](C)O4)[C@H](C)O3)[C@@H](C)/C=C/C=C3\CO[C@@H]4[C@H](O)C(C)=C[C@@H](C(=O)O1)[C@]34O)O2 |  | 1.1 µM (active) and 2.22 µM (active)
8 | COP(=O)(NC(C)=O)SC (centres undefined) | inactive | 
9 | CCOP(=S)(OCC)OC(Cl)C(Cl)(Cl)Cl (centres undefined) |  | 22.8 µM (active)
10 | CN(C)[C@@H]1C(=O)C(C(N)=O)=C(O)[C@@]2(O)C(=O)C3=C(O)c4c(O)cccc4[C@@](C)(O)[C@H]3[C@H](O)[C@@H]12 |  | 42.5 µM (active)
11 | CCOP(=S)(Oc1cnc(C(C)(C)C)nc1)OC(C)C (centres undefined) | inactive | 
12 | CC(=NC#N)N(C)Cc1ccc(Cl)nc1 | inactive | 
13 | CCOP(=O)(OCC)Oc1cc(C)nc(C(C)C)n1 | inactive | 
14 | O=[N+]([O-])c1cc(C(F)(F)F)c(Cl)c([N+](=O)[O-])c1Nc1ncc(C(F)(F)F)cc1Cl |  | 0.832 µM (active)
15 | C=C(C)[C@H]1Cc2c(ccc3c2O[C@@H]2COc4cc(OC)c(OC)cc4[C@@H]2C3=O)O1 |  | 244 nM (active) and 3.4 nM (active)
16 | CC(C)N(C(=O)SCC(Cl)=C(Cl)Cl)C(C)C |  | 4.18 µM (active)
17 | COP(=O)(OC)OC(Br)C(Cl)(Cl)Br (centres undefined) |  | 35.4 µM (active)
18 | CCCCSP(=O)(SCCCC)SCCCC | inactive | 
19 | CSC1=N[C@@](C)(c2ccccc2)C(=O)N1Nc1ccccc1 | inactive | 
20 | CC1=NNC(=O)N(/N=C/c2cccnc2)C1 | inactive | 
21 | CCOP(=O)(NC(C)C)Oc1ccc(SC)c(C)c1 (centres undefined) |  | 33.7 µM (active)
22 | CN1COCN(Cc2cnc(Cl)s2)C1=N[N+](=O)[O-] | inactive | 
23 | CCOP(=S)(OCC)SCCSCC | inactive | 
24 | CCOC(=O)CC(SP(=O)(OC)OC)C(=O)OCC (centres undefined) | inactive | 
